According to the supplement of paper PMC11417369:
The full ranking holds about 25,000 sequences; the median of “ln(normalized median fluorescence intensity)” is about 6.7, and the highest 2% start at about 10. What follows is part of a selection rich in the highest values, with near analogues and random picks from the rest.

tested on: PfHDP1 homeodomain (GST-tagged); assay: gcPBM binding intensity (ln(normalized median fluorescence intensity)); higher = stronger DNA binding
In short: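 GST-fused DNA-binding domains of P. falciparum, expressed in E. coli, were applied at about 25 μg on average for 1 h to an Agilent 4 × 180k array of primer-extended double-stranded 36-bp intergenic genomic probes and negative controls. Binding intensity is the highest Masliner-normalised natural-log median intensity across replicate spots of either probe orientation, measured with Alexa488 anti-GST antibody and a 488 nm scan.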

| Sequence | gcPBM binding intensity (ln) |
| --- | --- |
| TATATATTTCGGTGTGCACACTTTTTATTTTTATCC [CACACA_site1726] | 10.7 |
| ATTTTTTTTTTTTTTTTTTTTTTTTTTTTTTTTTTT [CACACA_negctrl_site1364] | 7.45 |
| AAACGAGAACATAATAAATACATAAATAAATAAATA [GTGCAC_negctrl_site433] | 6.43 |
| AAAAAAAAAGTATATATATATTTAAGGAATTCTCTC [GTGCAC_negctrl_site454] | 6.33 |
| AAAATTTAATATAATGCACACATAAAAAAAAATTCA [CACACA_site8640] | 9.79 |
| ACATATAAATGATATGTACACACATTTATATATATA [CACACA_site9152] | 7.4 |
| TATGTTTTTACATATTGTACATATTCTTGTAATACG [XGTACX_site1179] | 6.29 |
| ATATATATAAAATGTTGTACATATATATAAATAATA [XGTACX_site1661] | 6.15 |
| TTATATTATTCGTGTGTGCACGATATTTCATAATTG [GTGCAC_site9767] | 8.92 |
| TATATATATTAGTGTGCACACTTTTTATTTTTATCC [CACACA_site8506] | 10.5 |
| GTTAAAATTGGGGACGCATGTTCCTTTCCTTTTTTT [TGCATGCA_site1002] | 5.83 |
| TACGTAATAATATGCACACAAATAAACTTTATAAAT [CACACA_site3501] | 9.89 |
| TATTATATGTATTGCACACCTTCAACAACTACTTCT [CACACA_site655] | 10.6 |
| TCATTAATCAGGTATGCATGCATAACTATTAAAAAT [TGCATGCA_site90] | 6.46 |
| TTTTGTTATTTTTCAGTGCAATATGATAATAATATA | 9.56 |
| TTAATATGTTTAACCATTTTACATAAATTGATTTGT [CACACA_negctrl_site1100] | 6.3 |
| AAAAAAATAAATAAATGTACACATATATATATATAT [XGTACX_site4350] | 9.25 |
| CAGTTGTTAATTTGTGTGCACCAAATATTATACATA | 10.5 |
| ATTTTACATATTTGCACACATATATTTATATACATA [CACACA_site854] | 10.6 |
| TGAATAAATATATATACACACCCATATATATATATA [CACACA_site8833] | 9.21 |
| TTATATGCATAAAAAGGTACACATATATAAATAAAT [XGTACX_site6894] | 6.68 |
| TTTAATTTTCGGTGTGCACACAACTATGAGTTTTTA [CACACA_site3034] | 11.2 |
| TGTATAAATATATGCACACATATATATATTTATATA [CACACA_site3473] | 10 |
| ATACTAAATGAACACACACACATATAGATTTATAAC [CACACA_site6200] | 6.87 |

| Sequence | gcPBM binding intensity (ln) |
| --- | --- |
| ATATTTCATTAATGAACACACAAAGAGGTATATAAA [CACACA_site1519] | 6.86 |
| ATATATATATATAATGCACACATTATAAATTATGTA [CACACA_site5802] | 10.6 |
| AATATATCATTATATAAACACACAATATGTTTTTTA [CACACA_site9260] | 6.22 |
| TAACTTCAAAAATCTTGTACATAAATATATAAAACA [XGTACX_site8574] | 6.29 |
| TTTTTTTTTTTTTAAACATGCAAAATATATAATTTT [TGCATGCA_site633] | 6.44 |
| ACTAAACTTATATGTACACACATATAACATTAATTT [CACACA_site2258] | 6.67 |
| TAGTATGATAACTTGGGTACATAAATATGGAGTATC [XGTACX_site1296] | 6.81 |
| TATATATATATGTGCACACATATATAATATGTATAA [CACACA_site715] | 10.1 |
| ATATATATTATGTGTGTGCACTTTTGTTATTATTAT | 9.03 |
| TATTTATAGATATATACACACATATACATATTGTTT [CACACA_site7611] | 6.63 |
| TAAATATGCTCACAGATGCACTAACACATTTTTATA [GTGCAC_site9997] | 10.4 |
| ACATATTAAATATGAGTGCAATATATATATATATAA | 9.25 |
| ACACAAAAAATAAAAATATATATATATTATATATAT [CACACA_negctrl_site1489] | 7.32 |
| AAAGTTTTTATAAAAAAAAAAATAAATACCATATAT [XGTACX_negctrl_site113] | 6.5 |
| AAATGAATATTCATAGTGCAATATATAAATGAAAAT | 9.5 |
| TATTTTATATAAAGGTGTACTTATACAAAAATATAT [XGTACX_site7435] | 6.52 |
| ATACATTTATTGTATTGTACATAATATTATATATTC [XGTACX_site7115] | 6.55 |
| TTTATAGTTTTTAATAGTACACATATTTTTAAGTAT [XGTACX_site5498] | 6.38 |
| TATATTTTATATATGGTGCAACTTTTATTTAAATAA | 10.7 |
| ATATTCTTCTAAAGGCGTACATCTACATTTATGAAA [XGTACX_site2145] | 6.28 |
| ATAAATAATTATATATGTACACATTATGAATGGATA [XGTACX_site8336] | 6.74 |
| ATATCAAACTAGAATGTGCGCATGCATTCAAGTTTT | 6.54 |
| TATCCTTATATTTGCACACACACACCCTAAAATGAA [CACACA_site1029] | 10.6 |
| ATGAGTGCACAAATATATATATATATATATATATAT [CACACA_negctrl_site404] | 10.7 |

| Sequence | gcPBM binding intensity (ln) |
| --- | --- |
| ATTATTACTTTTTGAGTGCACATACACACAGACATA | 10 |
| TGTGTGTGTATATGTGTGCACATATAAAATAGAAGA [GTGCAC_site9714] | 10.5 |
| TTTTTTTTTAATCATGCACACTGTTAAAAGAATAAA [CACACA_site4817] | 8.29 |
| TACAATAAGGATAAGTGTACATATGTGCATACATAT [XGTACX_site7188] | 10.6 |
| TATATATATATATGTATGCACTTTAATTTTATAAGG | 9.31 |
| TTTTTAATTTATTGTGTGCACACAACTATGAGTTTT | 10.3 |
| TATCTCTCTTTCTGCTGTACATAAAAATTATATAAT [XGTACX_site5961] | 7.19 |
| ATTTTTCTAAAATACTGTACAAAGGTGCATAAAAAG [XGTACX_site4425] | 11.1 |
| ATTTATATGCACCATTGTACGTTTTATAAAGTTTGG [XGTACX_site3755] | 10.5 |
| ATTTTATTTTTGTGCACACTGATAAATTGAAAAGAG [CACACA_site2948] | 11.1 |
| TGGCACTAAAAAAATAAACACACAGATTTATATAAT [CACACA_site8386] | 6.51 |
| AATAATAAAAAAAGTGCACACACATAATATATATAT [CACACA_site9100] | 8.79 |
| TTTATATTAGGTCTTGAACGATTTTCATCATTATTA [TGCATGCA_negctrl_site100] | 6.04 |
| AAGAAAAAGAATAGACGGACAACTAATATAAAATAT [XGTACX_site7905] | 6.53 |
| AAGACAAATTTTACATGTACAAATATATTACATATA [XGTACX_site7060] | 6.83 |
| CATTAACAAATAAATGCACACATATATATAAATAAT [CACACA_site7892] | 9.2 |
| TAATATTCAATTATACGTACACATATATATATATAT [XGTACX_site4245] | 9.22 |
| TAATAAAATATGTACGTGCACATAATTATACTAAAA | 10.5 |
| TTTTTTATTGTGATACGTATATTATTTTATGATTAA [GTGCAC_negctrl_site202] | 6.82 |
| TTTTATATAAATATCACACACACACGCATGTTTTAA [CACACA_site6187] | 6.71 |
| TTAAAGCTGACATATACACACATACATAAATTCATA [CACACA_site5377] | 6.75 |
| AGTATATATTATATATATATATATATATTATATATG [TGCATGCA_negctrl_site99] | 6.59 |
| TATATGTATAGAAAATGTACATATAAATATATATAT [XGTACX_site3420] | 7.94 |
| TATAAATGTATACAAGTGCATATTATTCACACATAA | 8.59 |

| Sequence | gcPBM binding intensity (ln) |
| --- | --- |
| CAATTAAATATATGAACACACATGTGAACTTTCTAT [CACACA_site3977] | 6.36 |
| TATTATTGTCTTTCAAAAAAAAAAAAAAAAAAAAAA [CACACA_negctrl_site1242] | 6.11 |
| CAATTTATTATATATGTGCACATATAATTTTACAAA | 10.4 |
| AGGAAATTTGTTATTGCACACAAATTTTTCTTTTTT [CACACA_site8732] | 9.48 |
| CATCCACATATATGTACACACATATATATATATATA [CACACA_site2964] | 9.46 |
| CATGAATATTTTAATGTGCACATTTATCATTATATG | 10.6 |
| TTATGTTCATTATATGCACACATATATATAAATGTA [CACACA_site8947] | 9.74 |
| AATAAATAAAAAATTACACACATATTTATAAATATA [CACACA_site7584] | 6.4 |
| GAAAAATATATTCTGGTGCATGAATAAAATCATAAA | 9.33 |
| CAATATATTATATGGGTGCAAACCACATATAAATAA | 8.55 |
| TTTCTAATTTATATCACACACATATATTTATAGTAA [CACACA_site6280] | 6.53 |
| AAGAAAAAGACTTCATGAAAAAGAATTTTTTTAATT [TGCATGCA_negctrl_site473] | 5.86 |
| ATTGTATATGTATATGCACACAATATATGTACTTAT [CACACA_site2611] | 9.66 |
| ATAATATATGTATGTATGCACTTTTATTATTTTTTT | 7.24 |
| ACAGGAAAAAACAATTGTACATGTATATATATATAT [XGTACX_site7677] | 9.16 |
| TTTATTTTATCATTTGCACACGCACCCCCACATAAA [CACACA_site8007] | 10.2 |
| ATATAGTTTCACATGTGTACATAAAAATACACTTGT [XGTACX_site3339] | 6.59 |
| TTTTTATTGCAATACTTATATTTTTTTATGATTAAA [TGCATGCA_negctrl_site147] | 10.1 |
| AGCATTTTTCATTTTGCACACATGTTTTATGGGTAT [CACACA_site5839] | 10.5 |
| TAGAAGTACATATATGCATGTTAATTTTAAAGGAGG [TGCATGCA_site538] | 6.9 |
| ACATCATAAAATTTATGTACACATTTTTAATTATAC [XGTACX_site7759] | 6.51 |
| TTAATACATATATATATATTATATATATATATATAT [TGCATGCA_negctrl_site177] | 8.89 |
